From the supplement of paper PMC10338343
± gives the standard deviation.

Tested on: MILI (PIWIL2) piRISC loaded with L1MC piRNA (26 nt);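 also: 1 nM active piRISC with 0.1 nM target library at 33 °C single turnover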
Test: pre-steady-state target cleavage rate (min^-1); guide: L1MC piRNA 5'p-UAACUAAAUACUAUGCAAGCUGUAGG; higher = faster piRNA-guided slicing of the target
Conditions: auxiliary factor: 500 nM mouse GTSF1
Procedure, shortened: (§1)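 In HEPES–potassium acetate buffer at 33 °C, […] transcribed, DNA-blocked target RNA library was mixed with 1 nM active affinity-purified piRISC carrying one synthetic guide, with or without 500 nM GTSF1 partner protein, for 0–8 or 0–960 min. Uncleaved targets were sequenced and normalised to depth and to weakly complementary targets; three trials were pooled and k3 was capped at 0.0001 min^-1. The pre-steady-state cleavage rate followed from a burst-and-steady-state fit.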

Sequence	pre-steady-state target cleavage rate
UCCUGGAUCAGCUUGCAUAGUAUGUAGUUA	0.202 ± 0.018
UCCUGGUUCUGCUUGCAUAGUAUUUAGUUA	0.186 ± 0.024
UCCUGGAUGAGCUUGCAUAGUCUUUAGUUA	0.0764 ± 0.012
UCCUGGAUCUCCUUGCAUAGUAUUUUCAAA	0.0367 ± 0.0088
UCCUGGAUCAGCUUGCAUAGUAGUUAGUUA	0.201 ± 0.016
UCCUGGAUGUCGUUGCAUAGUAUCUAGUUA	0.11 ± 0.019
UCCUCGUACAGCUUGCAUAGAAUUUAGUUA	0.0473 ± 0.0079
UCCUGGUGACAGCUUGCAUAGUAUUUAGUUA	0.507 ± 0.044
UCCUGGAACAGCUUGCAUAGUAUAAUCAAA	0.0568 ± 0.016

Same assay, conditions: auxiliary factor: none (no GTSF1)

Sequence	pre-steady-state target cleavage rate
UCCUGGAUCAGCUUGCAUAGCAUUUAGUUA	0.00359 ± 0.0025
UCCUGGAUCACGUUGCAUAGUAUUUAGAAA	0.00275 ± 0.0027
UCCUGGAUCUGCUUGCAUAGUAUAUAGUUA	0.00587 ± 0.0024
UCCUGGAACAGCUUGCAUCGUAUUUAGUUA	0.00682 ± 0.0024
UCCUGGAUGUCGAUGCAUACUAUUUAGUAA	< 0.0001
UCCUGGAAGAGCUUGCAUACUAUUUAGUUA	0.00312 ± 0.0024
UCCUGGAUCAGCUUGCAUAGUACUUUAGUUA	0.00672 ± 0.0027
UCCUGGAUGAGCUUGCAUAGUAUGUAGUUA	0.0043 ± 0.003
UCCUGGGACAGCUUGCAUAGUAUUUAGUUA	0.0138 ± 0.0034
UCCUGGAUCAGCUUGCAUAGUAUGUAGUUA	0.00457 ± 0.0024
UCCUGGAUGUCGAACGAAAGUAUUUAGUAA	< 0.0001
UCCUGGUUCUGCUUGCAUAGUAUUUAGUUA	0.00814 ± 0.0033
UCCUGGAUGAGCUUGCAUAGUCUUUAGUUA	0.00627 ± 0.0022
UCCUGGAUCAGCUUGCAUAGUAGUUAGUUA	0.00826 ± 0.0022
UCCUGGUGACAGCUUGCAUAGUAUUUAGUUA	0.0285 ± 0.0085

Tested on: EfPiwi piRISC loaded with L1MC piRNA (26 nt)
Test: pre-steady-state target cleavage rate (min^-1); auxiliary factor: none (no Gtsf1); guide: L1MC piRNA 5'p-UAACUAAAUACUAUGCAAGCUGUAGG; higher = faster piRNA-guided slicing of the target
Conditions: not given
Procedure, shortened: as §1

Sequence	pre-steady-state target cleavage rate
UCCUGGAUCAGCUUGCAUAGCAUUUAGUUA	0.00546 ± 0.0038
UCCUGGAUCACGUUGCAUAGUAUUUAGAAA	< 0.0001
UCCUGCUACAGCUUGGAUAGUAUUUACAAA	< 0.0001
UCCUGGAUCUGCUUGCAUAGUAUAUAGUUA	0.011 ± 0.0069
UCCUGGAUCAGCUUGCAUAGUACUUAGUUA	0.0113 ± 0.0052
UCCUGGAUGUCGAACCAUAGUUUUAGUUA	< 0.0001
UCCUGGAACAGCUUGCAUCGUAUUUAGUUA	0.00791 ± 0.0048
UCCUGCUAGAGCUUGCAUAGUAUUUAGAAA	< 0.0001
UCCUCCUACACCUUCCAUAGUAUUUAGUUA	< 0.0001
UCCUGGAAGAGCUUGCAUACUAUUUAGUUA	0.00581 ± 0.0041
UCCUCCUACAGCUUGCAUAGGAUUUAGUUA	0.00638 ± 0.0035
UCCUGCAUGAGCUUGCAUAGUAUUUAGAAA	< 0.0001
UCCUGGAUGUGCAUGCAUAGUAUUUAGAUA	< 0.0001
UCCUCCUACAGCUUGCAUAGUAUUGUAGUUA	< 0.0001
UCCUGGAUCAGCUUGCAUAGUACUUUAGUUA	0.00468 ± 0.0038
UCCUGCUACAGCAUCCAUAGUAUUUAGUUA	< 0.0001
UCCUGGAUGUCGAAGGAUAGUAUUAAGUUA	< 0.0001
UCCUGGAUGAGCUUGCAUAGUAUGUAGUUA	0.00616 ± 0.0049
UCCUGGGACAGCUUGCAUAGUAUUUAGUUA	0.00525 ± 0.0051
UCCUGCUACAGCUUGCAUAGUAUUUAGCUA	< 0.0001
UCCUGGAUCAGCUUGCAUAGUAUGUAGUUA	0.0179 ± 0.0092
UCCUGGUUCUGCUUGCAUAGUAUUUAGUUA	0.00563 ± 0.0047
UCCUGGAUGAGCUUGCAUAGUCUUUAGUUA	0.0128 ± 0.0056
UCCUGGAUCAGCUUGCAUAGUAGUUAGUUA	0.0324 ± 0.012
UCCUCGUACAGCUUGCAUAGAAUUUAGUUA	0.00853 ± 0.0037
UCCUGGUGACAGCUUGCAUAGUAUUUAGUUA	0.0577 ± 0.023

Tested on: EfPiwi piRISC loaded with L1MC piRNA (26 nt)
Test: pre-steady-state target cleavage rate (min^-1); auxiliary factor: 500 nM Ephydatia muelleri Gtsf1; guide: L1MC piRNA 5'p-UAACUAAAUACUAUGCAAGCUGUAGG; MIWI and MILI are mouse PIWI proteins and EfPiwi is from a freshwater sponge; tags in brackets are library labels; higher = faster piRNA-guided slicing of the target
Conditions: not given
Procedure, shortened: as §1

Sequence	pre-steady-state target cleavage rate
UCCUGGAUCAGCUUGCAUAGCAUUUAGUUA	0.00774 ± 0.0021
UCCUGGAUCACGUUGCAUAGUAUUUAGAAA	0.00652 ± 0.0044
UCCUGCUACAGCUUGGAUAGUAUUUACAAA	0.00306 ± 0.0026
UCCUGGAUCUGCUUGCAUAGUAUAUAGUUA	0.0643 ± 0.018
UCCUGGAUCAGCUUGCAUAGUACUUAGUUA	0.0145 ± 0.0031
UCCUGGAUGUCGAACCAUAGUUUUAGUUA	< 0.0001
UCCUGGAACAGCUUGCAUCGUAUUUAGUUA	0.0172 ± 0.0048
UCCUGCUAGAGCUUGCAUAGUAUUUAGAAA	0.00419 ± 0.0022
UCCUCCUACACCUUCCAUAGUAUUUAGUUA	0.00329 ± 0.0018
UCCUGGAAGAGCUUGCAUACUAUUUAGUUA	0.00438 ± 0.0026
UCCUCCUACAGCUUGCAUAGGAUUUAGUUA	0.0113 ± 0.0028
UCCUGCAUGAGCUUGCAUAGUAUUUAGAAA	0.00569 ± 0.0021
UCCUGGAUGUGCAUGCAUAGUAUUUAGAUA	0.00317 ± 0.0024
UCCUCCUACAGCUUGCAUAGUAUUGUAGUUA	0.0032 ± 0.0012
UCCUGGAUCAGCUUGCAUAGUACUUUAGUUA	0.00735 ± 0.0023
UCCUGCUACAGCAUCCAUAGUAUUUAGUUA	0.00233 ± 0.0017
UCCUGGAUGUCGAAGGAUAGUAUUAAGUUA	< 0.0001
UCCUGGAUGAGCUUGCAUAGUAUGUAGUUA	0.0135 ± 0.0044
UCCUGGGACAGCUUGCAUAGUAUUUAGUUA	0.0163 ± 0.0059
UCCUGCUACAGCUUGCAUAGUAUUUAGCUA	0.00339 ± 0.0014
UCCUGGAUCAGCUUGCAUAGUAUGUAGUUA	0.0171 ± 0.0042
UCCUGGUUCUGCUUGCAUAGUAUUUAGUUA	0.0355 ± 0.011
UCCUGGAUGAGCUUGCAUAGUCUUUAGUUA	0.0107 ± 0.0033
UCCUGGAUCAGCUUGCAUAGUAGUUAGUUA	0.0207 ± 0.0049
UCCUCGUACAGCUUGCAUAGAAUUUAGUUA	0.00771 ± 0.0018
UCCUGGUGACAGCUUGCAUAGUAUUUAGUUA	0.0328 ± 0.01
